From PubChem
This is a sample that favours compounds with a hit; in the whole collection about 4.1% have one here.
ALR H2O2 inh – inhibitors of human ALR sulfhydryl oxidase, primary screen, biochemical, H2O2 detection, HRP-luminol luminescence, single point; FAD-linked sulfhydryl oxidase ALR (Homo sapiens), P55789; purified ALR, DTT oxidation; inhibition, % (no concentration beside the values); actives 3.8% (n = 290,000); AID 485317, 2010;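 active = mean replicate inhibition above about 79%, with every replicate also reaching it, limit read from the data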
Target sequence (P55789 whole entry, looked up): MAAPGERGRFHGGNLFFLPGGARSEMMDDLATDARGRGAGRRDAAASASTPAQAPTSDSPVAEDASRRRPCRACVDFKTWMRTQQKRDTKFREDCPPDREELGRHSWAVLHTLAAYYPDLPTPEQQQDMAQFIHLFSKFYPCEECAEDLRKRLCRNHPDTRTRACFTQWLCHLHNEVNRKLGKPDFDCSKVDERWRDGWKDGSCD
CaV13 ICDI inh – Primary screen for inhibitors of IQ motif and Ca2+-dependent inactivation inhibitor domain binding in CACNA1D, Förster resonance energy transfer in living cells, … | HEK cells, CFP/YFP FRET ICDI-IQ, plate reader, 10 min; percent FRET-ratio fall versus neutral wells | inhibition, % at 12.3 µM | actives 0.098% (n = 340,000) | AID 743397;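 active = mean replicate inhibition of at least 30% and at least 1% of replicates passing that level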;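 note: 0% = median of the neutral control wells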
IDE act – human IDE activators in live cells, primary screen, fluorescence polarization, HEK cells, FAbeta-B substrate; activation, % at 5.96 µM; AID 493087, 2011; FAbeta-B cleavage; 0% vehicle, 100% cell-free pure enzyme wells; actives 0.073% (n = 340,000);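 active = activation above the mean of all tested compounds plus 3 SD, set per screening campaign, cut at about 17% in these data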
IDE cell inh – human IDE inhibitors in live cells, primary screen, fluorescence polarization, HEK cells, FAbetaB substrate; Insulin-degrading enzyme (Homo sapiens), P14735; FAbetaB cleavage; inhibition, % at 5.59 µM; actives 0.41% (n = 320,000); AID 434962, 2010;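 active = percent inhibition above the average of all tested compounds plus 3 SD, set per screening campaign, cut at about 16% in these data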;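 note: IDE supplied by intact live HEK cells; FP after avidin binding of uncleaved biotin substrate so inhibition keeps polarization high; 0% = DMSO wells and 100% = 60 µM reference IDE inhibitor Ii1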
PolyA inh – polyadenylation inhibitors in yeast reporter cells, primary screen, luminescence, S. cerevisiae; S. cerevisiae SKY197-pL101 polyadenylation reporter, beta-gal luminescence; efflux-impaired pdr1/pdr3 knockout yeast; score 100 = 6 SD above DMSO; activity score, % at 12 µM; actives 0.02% (n = 300,000); AID 1875, 2009;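 active = lowest replicate activity score at least 50, where 100 means six control SD above control mean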;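 note: yeast exposed to compound for 9 h at 30 °C; higher score means more reporter readthrough which indicates perturbed polyadenylation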
M18AAP inhibitor – PfM18AAP inhibitors, malaria aminopeptidase, primary screen, biochemical, QFRET, recombinant enzyme. M18 aspartyl aminopeptidase (Plasmodium falciparum 3D7). H-Glu-NHMec fluorogenic cleavage. inhibition, % at 7.35 µM. actives 1.2% (n = 290,000);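 active = inhibition above the campaign mean inhibition over all tested compounds plus 3 SD, cut at about 28% in these data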;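 note: 0% = plate median of test compound wells and 100% = 2 mM ZnCl2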
* marks the source's active call; other numbers are inactive results; ? = inconclusive; nt = no result given.

SMILES | ALR H2O2 inh | CaV13 ICDI inh | IDE act | IDE cell inh | PolyA inh | M18AAP inhibitor
Cc1ccsc1CNC1CCCCC1 | 0 | -3 | -1 | 6 | 7 | 0
Cc1cc(N)ccc1N=Nc1c(C)n(C)n(-c2ccccc2)c1=O | 99* | -4 | 8 | 2 | -20 | 2
CCCN(CC(=O)Nc1ccccc1C)C(=O)c1sc2ccccc2c1Cl | -2 | -5 | 0 | -1 | nt | nt
Cc1cn(CCC(=O)Nc2ccc(N3CCOCC3)cc2)c2ccccc12 | 82* | -20 | 8 | 5 | -3 | 1
O=C1CCC(=O)N1c1ccc(CSc2nc3ccccc3[nH]2)cc1 | 99* | -4 | -9 | 3 | 7 | -28
COCCNC(=O)c1onc(CSc2ccc(C)c(C)c2)c1C(=O)O | 90* | -11 | -3 | 6 | 2 | -8
Fc1cccc(Cl)c1CNc1ccc(N2CCCC2)cc1 | 99* | -4 | 4 | -1 | -18 | 0
C=CCN1[C@@H](C)[C@H](c2ccccc2)Oc2cccc(N3CCCC(C)C3)c2S1(=O)=O (stereo partly specified) | nt | -5 | nt | nt | nt | nt
COC1(OC)N=C(N)C2(C#N)C(c3ccc(C)cc3)C12C#N (stereo unspecified) | 6 | nt | 7 | 5 | 28 | 0
COc1cc(-c2[nH]nc3c2C(c2ccco2)C(C#N)=C(N)O3)cc(OC)c1OC (stereo unspecified) | 30 | -2 | -2 | 7 | -4 | 10
O=S1(=O)N=C(Nc2ccc(N3CCOCC3)cc2)c2ccccc21 | 0 | -8 | -3 | -4 | nt | 2
O=c1c(Cl)c(NCc2ccco2)cnn1C12CC3CC(CC(C3)C1)C2 | -4 | -5 | 0 | 8 | -8 | 2
COC(=O)c1cc(NS(=O)(=O)c2cccc(Cl)c2)ccc1N1CCOCC1 | 39 | -4 | 7 | -1 | -14 | 11
CN(CCCNC(=O)CCC(=O)N1CCOc2ccc(Cl)cc21)Cc1ccccc1 | 93* | -6 | -1 | -1 | -12 | -2
COc1ccccc1C(=O)Nc1ccc(N2CCN(C(C)=O)CC2)cc1 | 30 | -18 | 0 | -4 | 2 | 1
COC(=O)Cc1[nH]n(-c2nc3ccccc3s2)c(=O)c1C(C)=O | 98* | -5 | -4 | 3 | -2 | -1
O=C(OCc1c(F)cccc1Cl)c1cccnc1Cl | -2 | -3 | 2 | 2 | -9 | 3
O=C(CCc1ccc(CCC(=O)c2cccs2)s1)c1cccs1 | 92* | nt | 4 | 4 | -21 | 2
O=C(COc1ccc(Cl)cc1Cl)OCC(=O)N1CCCc2ccccc21 | -1 | -4 | 5 | 2 | 6 | -8
CCNC(=S)NNC(=O)c1cc(-c2cccnc2)nc2ccccc12 | 88* | -7 | 5 | 1 | -1 | 7
Cc1cc2nc(C(C)(C)C)c(Cc3ccsc3)n2c(C)c1Br | nt | -5 | nt | nt | nt | nt
COc1cccc(C(=O)COC(=O)CCCC(=O)NC2CCCCC2)c1 | 0 | -6 | 2 | 1 | 9 | -1
COc1ccc(NS(=O)(=O)c2cccc(C(=O)NCC3CCCO3)c2)cc1 (stereo unspecified) | -11 | -7 | 0 | -5 | 29 | nt
C/C(=N/NC(=O)Cc1c(C)[nH][nH]c1=O)c1ccc(O)cc1 | 98* | -19 | 5 | 3 | 7 | 4
CSc1nnc(N2C(=O)C(O)=C(C(=O)c3ccco3)C2c2ccc(F)cc2)s1 (stereo unspecified) | 10 | -4 | -1 | 15 | -12 | 3
CC[C@]12c3[nH]c4ccccc4c3CCN1C(=O)C(CC(=O)NCCCn1ccnc1)C[C@@H]2C(=O)N1CCN(C(=O)c2ccco2)CC1 (stereo partly specified) | 4 | -4 | 4 | -3 | nt | nt
CC(NC(=O)CCCCCCN1C(=O)c2ccccc2C1=O)c1ccc2c(c1)CCCC2 (stereo unspecified) | -4 | -3 | -1 | 7 | 82* | -7
CCOc1ccccc1NC(=S)N1CCN(c2ccccc2)CC1 | 98* | -2 | -1 | -6 | ? | -3
COc1cccc(-c2nc(CS(=O)CC(=O)NC3CCCCC3)c(C)o2)c1 (stereo unspecified) | 99* | -7 | 11 | -2 | 22 | -1
